Laboratory results reported in article PMC4336329 (PLoS ONE, 2015).
Out of some 310,000 compounds screened, about 2,200 (0.71%) showed an effect of 50% or more. Effects have a minus sign here. The sample as a whole holds a higher share of strong results than the screen did.

biological target: human ether-à-go-go-related gene (hERG) potassium channel (human, UniProt Q12809); assay: primary screen, population patch clamp on CHO cells stably expressing hERG; higher = less effect of the substance
Sequence (Q12809 whole entry, looked up): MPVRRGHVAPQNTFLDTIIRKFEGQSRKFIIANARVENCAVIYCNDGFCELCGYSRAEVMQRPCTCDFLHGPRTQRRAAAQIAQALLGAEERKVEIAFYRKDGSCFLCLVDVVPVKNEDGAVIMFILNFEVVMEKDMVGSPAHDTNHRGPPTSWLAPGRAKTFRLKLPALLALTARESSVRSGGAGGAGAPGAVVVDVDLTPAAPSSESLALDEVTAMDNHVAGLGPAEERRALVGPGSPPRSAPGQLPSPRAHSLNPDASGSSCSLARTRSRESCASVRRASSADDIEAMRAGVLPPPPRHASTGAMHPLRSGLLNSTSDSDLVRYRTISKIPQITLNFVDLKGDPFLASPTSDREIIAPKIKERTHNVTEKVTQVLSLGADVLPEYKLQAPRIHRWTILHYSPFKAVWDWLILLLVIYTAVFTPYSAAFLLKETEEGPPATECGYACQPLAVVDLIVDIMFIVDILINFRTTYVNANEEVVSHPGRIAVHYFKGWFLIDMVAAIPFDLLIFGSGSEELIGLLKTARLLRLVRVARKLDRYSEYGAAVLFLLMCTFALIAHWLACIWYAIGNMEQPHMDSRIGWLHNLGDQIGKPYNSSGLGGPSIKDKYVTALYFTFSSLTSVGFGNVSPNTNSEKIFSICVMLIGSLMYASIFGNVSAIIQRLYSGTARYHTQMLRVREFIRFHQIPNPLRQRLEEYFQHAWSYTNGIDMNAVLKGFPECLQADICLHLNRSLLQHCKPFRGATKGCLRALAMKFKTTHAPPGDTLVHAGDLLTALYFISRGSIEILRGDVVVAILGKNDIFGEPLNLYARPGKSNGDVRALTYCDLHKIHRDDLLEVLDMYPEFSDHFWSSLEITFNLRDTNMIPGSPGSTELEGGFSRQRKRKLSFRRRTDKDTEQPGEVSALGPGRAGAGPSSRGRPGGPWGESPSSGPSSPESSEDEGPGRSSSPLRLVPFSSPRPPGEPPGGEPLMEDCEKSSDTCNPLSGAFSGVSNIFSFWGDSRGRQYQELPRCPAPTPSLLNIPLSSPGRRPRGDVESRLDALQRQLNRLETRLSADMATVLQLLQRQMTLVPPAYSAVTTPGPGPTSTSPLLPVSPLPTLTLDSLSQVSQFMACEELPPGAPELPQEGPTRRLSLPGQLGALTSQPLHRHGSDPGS

First: COc1ccc(C(=O)Nc2nc(N3C(=O)c4ccccc4C3=O)n(-c3ccccc3)n2)cc1
Second: CC(C)(CN=C1NS(=O)(=O)c2ccccc21)CNC(=O)CN1C(=O)c2ccccc2C1=O
The “hERG current change (%, negative = inhibition) at 1uM” value of the first is higher: 3.14% for the first, -1.01% for the second.

Going from `CSc1ncc(Sc2ccccc2)c(C(=O)O)n1` to `Cc1ccccc1-c1noc(CCC(=O)NCCc2ccccc2)n1`, the “hERG current change (%, negative = inhibition) at 1uM” value rises from 10.3% to 10.4%.

Compared with `O=C(CSc1nnc(NC(=O)c2ccc(F)cc2F)s1)NC1CC1`, `Cn1nc2c(c1C(=O)N1CCCC(C(=O)c3cc(F)ccc3F)C1)CCCC2` (stereo not shown) is lower in “hERG current change (%, negative = inhibition) at 1uM” value: 14.9% for the first, 10.8% for the second.

Going from `COc1cc(OC)cc(-c2nnc(Nc3nc4c(F)cccc4s3)o2)c1` to `COCCCNC(=O)CS(=O)(=O)Cc1nc(-c2cccc(OC)c2)oc1C`, the “hERG current change (%, negative = inhibition) at 1uM” value rises from 6.96% to 11.3%.

Compared with `O=C(c1ccc2c(=O)n(CC3CCCO3)c(=S)[nH]c2c1)N1CCN(c2ccccc2)CC1` (stereo not shown), `Cc1cc(N2CCN(c3ccccc3)CC2)n2ncnc2n1` is lower in “hERG current change (%, negative = inhibition) at 1uM” value: 3.81% for the first, -7.73% for the second.

First: O=C(CCNS(=O)(=O)c1cccs1)N1CCN(c2cccc(C(F)(F)F)c2)CC1
Second: CC(=O)Nc1ccc(S(=O)(=O)N2CCN(c3cc(C)nc4ncnn34)CC2)cc1
The “hERG current change (%, negative = inhibition) at 1uM” value of the first is higher: -2.16% for the first, -9.05% for the second.

Compared with `C=CCn1c(C2CC2)n[nH]c1=S`, `Fc1cccc(C2NC(=S)NC3=C2N2CCC3CC2)c1` (stereo not shown) is higher in “hERG current change (%, negative = inhibition) at 1uM” value: 1.66% for the first, 1.79% for the second.

Compared with `O=C(NCc1ccc(Cl)cc1)c1noc2c1CCCCC2`, `CO/N=C(\Cn1ncc(NC2CCCCC2)c(Br)c1=O)c1ccc(Cl)cc1` is higher in “hERG current change (%, negative = inhibition) at 1uM” value: -6.49% for the first, -1.74% for the second.

Compared with `Cc1cccn2c(=O)nc(SCC(=O)N3CCC(Cc4ccccc4)CC3)nc12`, `O=C(CSc1nc(=O)n2ccccc2n1)N1CCC(Cc2ccccc2)CC1` is higher in “hERG current change (%, negative = inhibition) at 1uM” value: -69.2% for the first, -27.4% for the second.

Going from `Cc1cccn2c(=O)nc(SCC(=O)N3CCC(C)CC3)nc12` to `Cc1cccc(N2CCN(C(=O)Cn3nc(Cc4ccncc4)c4ccccc4c3=O)CC2)c1C`, the “hERG current change (%, negative = inhibition) at 1uM” value rises from 2.05% to 3.71%.

First: CCOc1ccccc1NC(=O)C(OC(=O)c1ccccc1O)c1ccccc1 (stereo not shown)
Second: COc1ccccc1C(=O)NC1CCN(C(=O)Nc2ccc(C)cc2)CC1
The “hERG current change (%, negative = inhibition) at 1uM” value of the first is lower: -2.03% for the first, 10.5% for the second.

Compared with `O=S(=O)(NC1CCC(NS(=O)(=O)c2c(F)cccc2F)CC1)c1ccc2c(c1)OCCO2` (stereo not shown), `O=C1NC(c2ccc3c(c2)OCO3)Oc2ccccc21` (stereo not shown) is lower in “hERG current change (%, negative = inhibition) at 1uM” value: 10.7% for the first, 7.7% for the second.

Compared with `COc1ccc(C[C@H]2CN3C(=NC[C@@H]3Cc3ccc(O)cc3)N2CCNC(=O)c2ccc(C)c(Br)c2)cc1`, `COc1ccc(C[C@H]2CN3C(=NC[C@@H]3Cc3ccc(O)cc3)N2C[C@H](C)NC(=O)c2ccc(C)c(Br)c2)cc1` is lower in “hERG current change (%, negative = inhibition) at 1uM” value: -18.4% for the first, -60.1% for the second.

First: COc1ccc(C[C@@H]2CN3C(=NC[C@@H]3C)N2C[C@H](C)NC(=O)c2ccc(C)c(Br)c2)cc1
Second: COc1ccc(C[C@H]2CN3C(=NC[C@@H]3C(C)C)N2C[C@H](C)NC(=O)c2ccc(C)c(Br)c2)cc1
The “hERG current change (%, negative = inhibition) at 1uM” value of the first is lower: -56.4% for the first, -41.9% for the second.

Compared with `Cc1ccc(C(=O)N[C@@H](C)CN2C3=NC[C@H](C(C)C)N3C[C@H]2Cc2ccc(O)cc2)cc1Br`, `Cc1ccc(C(=O)N[C@@H](C)CN2C3=NC[C@H](Cc4ccccc4)N3C[C@H]2Cc2ccc(O)cc2)cc1Br` is lower in “hERG current change (%, negative = inhibition) at 1uM” value: -34.3% for the first, -68.1% for the second.

Going from `C/C=C(\C)C(=O)NCCN1C2=NC[C@H](C)N2C[C@@H]1Cc1ccc(OC)cc1` to `C/C=C(\C)C(=O)NCCN1C2=NC[C@H](Cc3ccc(O)cc3)N2C[C@@H]1Cc1ccc(OC)cc1`, the “hERG current change (%, negative = inhibition) at 1uM” value rises from 7.75% to 10.6%.

First: Cc1ccc(C(=O)NCCN2C3=NC[C@@H](Cc4ccccc4)N3C[C@H]2Cc2ccc(O)cc2)cc1Br
Second: N=c1c(C(=O)NC2CCCC2)cc2c(=O)n3ccccc3nc2n1Cc1ccccc1
The “hERG current change (%, negative = inhibition) at 1uM” value of the first is higher: -4.33% for the first, -55.9% for the second.

First: Cc1cc(Cl)cc(Br)c1OCCCCn1cncn1
Second: CCN(CC)CCOC(=O)c1ccc(Cl)cc1Cl.Cl
The “hERG current change (%, negative = inhibition) at 1uM” value of the first is higher: -0.515% for the first, -8.41% for the second.

Going from `Cc1cc(=O)[nH]c(N/N=C/c2cccc([N+](=O)[O-])c2)n1` to `Cc1cc(N2CCN(c3ccc(F)cc3)CC2)n2ncnc2n1`, the “hERG current change (%, negative = inhibition) at 1uM” value falls from 9.49% to -14.8%.

Compared with `CC1(c2nnc(Cc3ccccc3)o2)CC(c2ccccc2[N+](=O)[O-])=NO1` (stereo not shown), `Cn1c(Cn2nnc(-c3ccccc3)n2)nnc1SCc1ccccc1Cl` is higher in “hERG current change (%, negative = inhibition) at 1uM” value: 0.886% for the first, 5.26% for the second.

First: Cc1c(NC(=O)c2ccc(Cl)s2)c(=O)n(-c2ccccc2)n1C
Second: Cl.O=C(Nc1ccc(Br)cn1)c1ccc(Br)s1
The “hERG current change (%, negative = inhibition) at 1uM” value of the first is lower: 8.57% for the first, 13.3% for the second.

Going from `CCCCNC(=O)CCCCCNS(=O)(=O)c1ccc(Br)cc1` to `CCCNC(=O)CS(=O)(=O)Cc1nc(-c2cccc(OC)c2)oc1C`, the “hERG current change (%, negative = inhibition) at 1uM” value falls from -26.3% to -284%.

First: Cc1cc(N2CCN(C(c3ccccc3)c3ccccc3)CC2)n2ncnc2n1
Second: Cc1cc(N2CCN(c3nc4ccccc4s3)CC2)n2ncnc2n1
The “hERG current change (%, negative = inhibition) at 1uM” value of the first is higher: 8.18% for the first, -74.9% for the second.

Compared with `Cc1cc(N2CCN(S(=O)(=O)c3ccc4ccccc4c3)CC2)n2ncnc2n1`, `Cc1cc(N2CCN(S(=O)(=O)c3ccc(Br)cc3)CC2)n2ncnc2n1` is lower in “hERG current change (%, negative = inhibition) at 1uM” value: -48.4% for the first, -84.8% for the second.

First: Cc1cc(N2CCN(S(=O)(=O)Cc3ccccc3)CC2)n2ncnc2n1
Second: Cc1cc(N2CCN(C/C=C/c3ccccc3)CC2)n2ncnc2n1
The “hERG current change (%, negative = inhibition) at 1uM” value of the first is higher: -11.4% for the first, -52.2% for the second.

Compared with `O=C(Nc1ccc(Nc2ccccc2)cc1)C(Cl)(Cl)Cl`, `NC(=S)Nc1cccc2cc3ccccc3cc12` is lower in “hERG current change (%, negative = inhibition) at 1uM” value: 7.95% for the first, 0.594% for the second.

First: CCCS(=O)(=O)N1CCN(C(=O)COc2ccc(OC)cc2)CC1.O=C(O)C(=O)O
Second: COc1cccc(-c2nc(CS(=O)(=O)CC(=O)NCCCN3CCN(C)CC3)c(C)o2)c1
The “hERG current change (%, negative = inhibition) at 1uM” value of the first is higher: 11.7% for the first, 11.2% for the second.

Compared with `O=C(CN(C(=O)c1csnn1)c1ccccc1C(F)(F)F)NC1CCCCC1`, `N=c1c(C(=O)NC2CCCCC2)cc2c(=O)n3ccccc3nc2n1Cc1ccccc1` is lower in “hERG current change (%, negative = inhibition) at 1uM” value: 14.5% for the first, -10.1% for the second.

Compared with `Cc1ccc(N(CC(=O)NCC2CCCO2)C(=O)Cn2nnc(-c3cccs3)n2)cc1` (stereo not shown), `Cc1ccc(Cn2c(=N)c(C(=O)NC3CCCC3)cc3c(=O)n4ccccc4nc32)cc1` is lower in “hERG current change (%, negative = inhibition) at 1uM” value: 2.07% for the first, -73.4% for the second.

First: COCCCNC(=O)C(=O)Nc1cc2c3c(c1)CCN3C(=O)CC2
Second: COc1ccc(CCNC(=O)c2c(O)c3cccc4c3n(c2=O)CC4)cc1OC
The “hERG current change (%, negative = inhibition) at 1uM” value of the first is higher: 21.5% for the first, -6.66% for the second.

Going from `CCOc1cc(CN2CCCC(CO)(Cc3ccc(F)cc3F)C2)ccc1OC` (stereo not shown) to `O=C(CC1SC(=Nc2ccccc2F)N(CCN2CCOCC2)C1=O)Nc1ccc(F)cc1F` (stereo not shown), the “hERG current change (%, negative = inhibition) at 1uM” value rises from -10.8% to 1.58%.

Going from `CC(C)(C)OC(=O)N/N=C\c1ccc(OC(=O)c2ccco2)cc1` to `Cc1ccc(=O)n(C(C(=O)NCc2ccco2)C(=O)c2ccc(F)cc2)c1` (stereo not shown), the “hERG current change (%, negative = inhibition) at 1uM” value falls from 10.8% to 6.1%.

First: O=C(CC1SC(=Nc2ccc(OC(F)F)cc2)N(CCN2CCOCC2)C1=O)Nc1ccc(F)cc1F (stereo not shown)
Second: COc1ccc(N=C2SC(CC(=O)Nc3ccccc3)C(=O)N2CCN2CCOCC2)cc1 (stereo not shown)
The “hERG current change (%, negative = inhibition) at 1uM” value of the first is lower: -80.4% for the first, 3.66% for the second.

Compared with `Cc1sc2ncnc(NC3CCN(Cc4ccccc4)CC3)c2c1C`, `Cc1csc2ncnc(NC3CCN(Cc4ccccc4)CC3)c12` is higher in “hERG current change (%, negative = inhibition) at 1uM” value: -56.9% for the first, -35.4% for the second.

Going from `c1ccc(CN2CCC(Nc3ncnc4sccc34)CC2)cc1` to `N=c1c(C(=O)NC2CCCCC2)cc2c(=O)n3ccccc3nc2n1Cc1cccnc1`, the “hERG current change (%, negative = inhibition) at 1uM” value falls from -31.2% to -50.6%.

Compared with `CN(C)CCCOC(=O)c1ccc(Cl)cc1Cl.Cl`, `CCCN(CCC)CCCOC(=O)c1ccc(Cl)cc1Cl.Cl` is lower in “hERG current change (%, negative = inhibition) at 1uM” value: -7.49% for the first, -56.8% for the second.

First: Cn1cc(CNCc2ccc(-n3cccn3)cc2)c(-c2ccccc2F)n1
Second: CN(Cc1ccc(-n2cccn2)cc1)Cc1cn(C)nc1-c1ccccc1F
The “hERG current change (%, negative = inhibition) at 1uM” value of the first is higher: -35.4% for the first, -63.5% for the second.

Compared with `CN(Cc1cccc(-n2cccn2)c1)Cc1cn(C)nc1-c1ccccc1F`, `Cc1ccc(Cn2c(=N)c(S(=O)(=O)c3ccc(C)cc3)cc3c(=O)n4ccccc4nc32)cc1` is lower in “hERG current change (%, negative = inhibition) at 1uM” value: 16.7% for the first, 6.66% for the second.

Compared with `CCCCOc1ccc(Cc2c(COCC)[nH]c(=S)[nH]c2=O)cc1`, `COc1cccc(-c2nc(CS(=O)(=O)CC(=O)NCCCN3CCc4ccccc4C3)c(C)o2)c1` is lower in “hERG current change (%, negative = inhibition) at 1uM” value: 13% for the first, -56.3% for the second.

First: COc1cccc(-c2nc(CS(=O)(=O)CC(=O)NCCCN3CCOCC3)c(C)o2)c1
Second: COc1cccc(-c2nc(CS(=O)(=O)CC(=O)NCCC(C)C)c(C)o2)c1
The “hERG current change (%, negative = inhibition) at 1uM” value of the first is lower: 10.9% for the first, 14.4% for the second.

Going from `Cn1nc(C(F)(F)F)cc1C(=O)O` to `Cc1ccc(S(=O)(=O)c2cc3c(=O)n4ccccc4nc3n(Cc3ccco3)c2=N)cc1C`, the “hERG current change (%, negative = inhibition) at 1uM” value falls from 17.3% to -6.2%.

Compared with `Cc1ccc(Cn2c(=N)c(C(=O)NC3CCCCC3)cc3c(=O)n4ccccc4nc32)cc1`, `N=c1c(C(=O)NC2CCCCC2)cc2c(=O)n3ccccc3nc2n1Cc1ccc(F)cc1` is lower in “hERG current change (%, negative = inhibition) at 1uM” value: -5.62% for the first, -29.5% for the second.

For `N=c1c(C(=O)NC2CCCCC2)cc2c(=O)n3ccccc3nc2n1Cc1ccco1`, the “hERG current change (%, negative = inhibition) at 1uM” value was -59.1%.
